Growth inhibition data for 9 molecules are collected here from PubChem BioAssay (NCI).

About 79,000 compounds went through this panel and 15% of them were active in at least one assay; those are over-represented in the sample as a whole. A number with no mark means an inactive call. Calls of active or inactive are those of the source. Rule as the data show it: active = growth inhibition above about 70%; inactive = the rest.

Test [1] is described as follows: NCI Yeast Anticancer Drug Screen. Data for the rad50 strain (AID 155).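 Also: 0% = growth of vehicle-only cultures of the same strain.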 Particulars: S. cerevisiae rad50 strain growth inhibition, stronger effect = higher value. In outline: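 A DNA repair-deficient yeast mutant serves as the test organism; compound-induced growth inhibition is calculated against vehicle-treated cells.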
A short description of test [2]: NCI Yeast Anticancer Drug Screen. Data for the mec2-1 strain (AID 157). Particulars: S. cerevisiae mec2-1 strain, stronger effect = higher value. In outline: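 Yeast mec2-1 mutant treated with compound. Readout: growth inhibition vs vehicle controls.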
Test [3] can be described thus: NCI Yeast Anticancer Drug Screen. Data for the sgs1 mgt1 strain (AID 161).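 Also: 0% = growth of cultures given vehicle only.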 Particulars: S. cerevisiae sgs1 mgt1 strain, stronger effect = higher value. In outline:
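Read-out: growth inhibition vs vehicle controls. Cells: mutant yeast strain deficient in DNA damage repair.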

Test [4] is described as follows: NCI Yeast Anticancer Drug Screen. Data for the cln2 rad14 strain (AID 165).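 Also: 0% = growth equal to vehicle treated cultures.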 Particulars: S. cerevisiae cln2 rad14 strain, stronger effect = higher value. In outline: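 cln2 rad14 yeast strain; compound exposure; growth inhibition read vs vehicle controls.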
The nature of test [5]: NCI Yeast Anticancer Drug Screen. Data for the bub3 strain (AID 167). Particulars: S. cerevisiae bub3 mutant strain, stronger effect = higher value. The method in brief: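 Inhibition values come from growth of compound-treated mutant yeast normalised to vehicle-treated controls.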
Test [6] can be described thus: NCI Yeast Anticancer Drug Screen. Data for the mlh1 rad18 strain (AID 175). The note with it: S. cerevisiae mlh1 rad18 strain growth inhibition, stronger effect = higher value. In outline: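 Yeast w/ defined DNA-repair lesions; compound exposure; growth vs vehicle controls → % inhibition.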
[7] abbreviates: at 5.0 µM (retest, dose inferred, filed as 0.5).
Where [8] appears, read: at 50.0 µM (retest, dose inferred, filed as 5.0).

As for `COc1cc(/C=C(/C)[N+](=O)[O-])c([N+](=O)[O-])cc1OC`, the growth inhibition was 29% in test [1] (setting [7]); 75% (active) in test [1] (setting [8]); 88.3% (active) in test [1] (at 50.0 µM); 2% in test [2] (setting [7]); 33% in test [2] (setting [8]); 85.5% (active) in test [2] (at 50.0 µM). The growth inhibition was 14% in test [3] (setting [7]); 65% in test [3] (setting [8]); 71.7% (active) in test [3] (at 50.0 µM); 3% in test [4] (setting [7]); 29% in test [4] (setting [8]); 14.8% in test [4] (at 50.0 µM). The growth inhibition is 0% in test [5] (setting [7]); 54% in test [5] (setting [8]); 67% in test [5] (at 50.0 µM); 10% in test [6] (setting [7]); 35% in test [6] (setting [8]); 71.7% (active) in test [6] (at 50.0 µM).
As to `CCCCCCCCCCC(=O)O.[Pb]`, the growth inhibition is -14% in test [1] (setting [7]); 2% in test [1] (setting [8]); 55.5% in test [1] (at 50.0 µM); -10% in test [2] (setting [7]); 6% in test [2] (setting [8]); 5.05% in test [2] (at 50.0 µM). Moreover, the growth inhibition in test [3] (setting [7]) is -7%; in test [3] (setting [8]), 9%; in test [3] (at 50.0 µM), 38.5%; in test [4] (setting [7]) it was -2%; in test [4] (setting [8]), -1%; in test [4] (at 50.0 µM), 14.2%. Also, the growth inhibition in test [5] (setting [7]) is -1%; in test [5] (setting [8]), -4%; in test [5] (at 50.0 µM), -16.1%; in test [6] (setting [7]), -5%; in test [6] (setting [8]), -12%; in test [6] (at 50.0 µM), 68.2%.
As to `COc1ccc(NN=O)nc1`, the growth inhibition was 21% in test [1] (setting [7]); 16% in test [1] (setting [8]); 31.9% in test [1] (at 50.0 µM); 8% in test [2] (setting [7]); 17% in test [2] (setting [8]); -2.2% in test [2] (at 50.0 µM). Further, the growth inhibition in test [3] (setting [7]) is 18%; in test [3] (setting [8]), 23%; in test [3] (at 50.0 µM), -20.9%; in test [4] (setting [7]), 7%; in test [4] (setting [8]), 24%; in test [4] (at 50.0 µM), -18.6%. The growth inhibition was 20% in test [5] (setting [7]); 22% in test [5] (setting [8]); -22.4% in test [5] (at 50.0 µM); 20% in test [6] (setting [7]); 29% in test [6] (setting [8]); 3.95% in test [6] (at 50.0 µM).
With `CCC[CH2][Sn]1([CH2]CCC)[O]CC(Cc2ccccc2)[O]1` (configuration not stated), the growth inhibition in test [1] (setting [7]) was 31%; in test [1] (setting [8]) it was 96% (active); in test [1] (at 50.0 µM), 85.5% (active); in test [2] (setting [7]) it was 22%; in test [2] (setting [8]) it was 98% (active); in test [2] (at 50.0 µM), 90.2% (active). The growth inhibition was 54% in test [3] (setting [7]); 98% (active) in test [3] (setting [8]); 86.9% (active) in test [3] (at 50.0 µM); 32% in test [4] (setting [7]); 95% (active) in test [4] (setting [8]); 84.7% (active) in test [4] (at 50.0 µM). Moreover, the growth inhibition in test [5] (setting [7]) was 55%; in test [5] (setting [8]) it was 98% (active); in test [5] (at 50.0 µM), 89.1% (active); in test [6] (setting [7]), 39%; in test [6] (setting [8]), 97% (active); in test [6] (at 50.0 µM), 88.5% (active).
Regarding `O=C(CCl)OCc1ccccc1`, the growth inhibition is 1% in test [1] (setting [7]); 14% in test [1] (setting [8]); 34.1% in test [1] (at 50.0 µM); 3% in test [2] (setting [7]); 21% in test [2] (setting [8]); 30.7% in test [2] (at 50.0 µM). The growth inhibition is 0% in test [3] (setting [7]); 18% in test [3] (setting [8]); 10.3% in test [3] (at 50.0 µM); 5% in test [4] (setting [7]); 10% in test [4] (setting [8]); -21.9% in test [4] (at 50.0 µM). Further, the growth inhibition was -3% in test [5] (setting [7]); 5% in test [5] (setting [8]); 5.4% in test [5] (at 50.0 µM); 5% in test [6] (setting [7]); 20% in test [6] (setting [8]); 55% in test [6] (at 50.0 µM).
For the molecule `CC(C)=N.[C-]#[O+].[C-]#[O+].[C-]#[O+].[C-]#[O+].[C-]#[O+].[W]`, the growth inhibition in test [1] (setting [7]) is 30%; in test [1] (setting [8]) it was 34%; in test [1] (at 50.0 µM), -7.35%; in test [2] (setting [7]), 15%; in test [2] (setting [8]) it was 35%; in test [2] (at 50.0 µM), -2.45%. Also, the growth inhibition in test [3] (setting [7]) is 26%; in test [3] (setting [8]), 34%; in test [3] (at 50.0 µM) it was -11.8%; in test [4] (setting [7]) it was 36%; in test [4] (setting [8]), 31%; in test [4] (at 50.0 µM), 0.7%. Besides, the growth inhibition was 36% in test [5] (setting [7]); 47% in test [5] (setting [8]); 64.5% in test [5] (at 50.0 µM); 45% in test [6] (setting [7]); 43% in test [6] (setting [8]); -13.1% in test [6] (at 50.0 µM).
For the molecule `O=C(OCC(CCl)OC(=O)C(Cl)(Cl)Cl)C(Cl)(Cl)Cl` (configuration not stated), the growth inhibition was 2% in test [1] (setting [7]); -5% in test [1] (setting [8]); 52.2% in test [1] (at 50.0 µM); 12% in test [2] (setting [7]); 16% in test [2] (setting [8]); 46.4% in test [2] (at 50.0 µM). Further, the growth inhibition was -31% in test [3] (setting [7]); -16% in test [3] (setting [8]); 67% in test [3] (at 50.0 µM); 2% in test [4] (setting [7]); 0% in test [4] (setting [8]); 78.5% (active) in test [4] (at 50.0 µM). For the same molecule, the growth inhibition in test [5] (setting [7]) is 1%; in test [5] (setting [8]), -4%; in test [5] (at 50.0 µM) it was 55.3%; in test [6] (setting [7]) it was -30%; in test [6] (setting [8]), -53%; in test [6] (at 50.0 µM), 54.8%.
Regarding `COc1cc(/C=C/[N+](=O)[O-])cc(Br)c1OC`, the growth inhibition in test [1] (setting [7]) was 86% (active); in test [1] (setting [8]), 98% (active); in test [1] (at 50.0 µM) it was 90.6% (active); in test [2] (setting [7]), 79% (active); in test [2] (setting [8]), 99% (active); in test [2] (at 50.0 µM), 92.3% (active). Further, the growth inhibition in test [3] (setting [7]) is 83% (active); in test [3] (setting [8]), 98% (active); in test [3] (at 50.0 µM), 92.5% (active); in test [4] (setting [7]) it was 55%; in test [4] (setting [8]), 97% (active); in test [4] (at 50.0 µM) it was 90.2% (active). Also, the growth inhibition in test [5] (setting [7]) is 97% (active); in test [5] (setting [8]) it was 98% (active); in test [5] (at 50.0 µM), 91.5% (active); in test [6] (setting [7]), 89% (active); in test [6] (setting [8]), 98% (active); in test [6] (at 50.0 µM), 91.7% (active).
For the molecule `Cc1cc(N(CCCl)CCCl)ccc1CN1CCCN(Cc2ccc(N(CCCl)CCCl)cc2C)C1c1ccc(N(CCCl)CCCl)cc1`, the growth inhibition is 11% in test [1] (setting [7]); 97% (active) in test [1] (setting [8]); 66.2% in test [1] (at 50.0 µM); 1% in test [2] (setting [7]); 99% (active) in test [2] (setting [8]); 21.6% in test [2] (at 50.0 µM). Also, the growth inhibition was 3% in test [3] (setting [7]); 98% (active) in test [3] (setting [8]); 86.8% (active) in test [3] (at 50.0 µM); -3% in test [4] (setting [7]); 98% (active) in test [4] (setting [8]); 21.4% in test [4] (at 50.0 µM). In addition, the growth inhibition is 5% in test [5] (setting [7]); 88% (active) in test [5] (setting [8]); 30.8% in test [5] (at 50.0 µM); 33% in test [6] (setting [7]); 97% (active) in test [6] (setting [8]); 97.2% (active) in test [6] (at 50.0 µM).
